The record followed here is PubChem BioAssay.

Activity calls are given as the source filed them.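 The calls were made as follows, unless noted: active = fluorescence slope higher than the sample average by over 3 SD (cut at about -0.22 in these data, passing the limit was not always enough); inactive = the rest.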

Assay [1] in a line: inhibitors of TNFa-induced NFkB p65 translocation, primary screen, imaging, HUVEC, MLSMR starter and 10KST1 sets (AID 438;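 active = inhibition above 20% together with a positive visual image hit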;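 also: compound added about 3h40 before a 20 min TNFalpha stimulation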;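 as to inhibition: signal is the nuclear over cytoplasmic p65 intensity ratio per well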). The following applies: HUVEC TNFa-induced p65 nuclear translocation; cell count: measured here: nuclei count (cytotoxicity indicator), at 2.08 µM; inhibition: at 2 µM, stronger effect = higher value, 0% TNFa-plus-vehicle, 100% no-TNFa wells.
A short description of assay [2]: reduction of polyQ htt aggregates in cells – imaging, exon1htt(103Q)mCFP cells, high-content imaging, primary screen (AID 483;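 active = visual image review flags a hit and inhibition of aggregation exceeds 20%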;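 also: compound exposure lasted 3 days before fixation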;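 as to nuclei count: percent of the per-plate median nuclei count of sample wells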). The following applies: exon1htt(103Q)mCFP cell line, aggregate imaging, at 2 µM; inhibition of aggregation: stronger effect = higher value; nuclei count: measured here: cell count, toxicity.
Assay [3] is described as follows: endothelial E-selectin expression blockers – imaging, HUVEC, immunofluorescence, MLSMR starter and 10KST1 sets, primary screen (AID 487;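 active = visually confirmed hit in the image check and inhibition above 20%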;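 as to inhibition: signal is fraction of cell area covered by stained E-selectin grains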;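 as to nuclei count: 100% = median nuclei count of all wells on the same plate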). As to conditions: HUVEC TNFalpha-induced E-selectin immunofluorescence imaging, at 2 µM; inhibition: stronger effect = higher value; nuclei count: measured here: cell number, toxicity.
For assay [4], the target named is Voltage-gated potassium channel subunit beta-2 (Rattus norvegicus) (UniProt P62483). The experiment in a line: inhibitors of rat Kvbeta2 reductase activity – biochemical, NADPH fluorescence, primary screen (AID 622).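 Also: slope of raw intensity against log time taken from 70 to 1610 s.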 As to conditions: recombinant KvBeta, 4-cyanobenzaldehyde reduction, at 10 µM, stronger effect = higher value.
Chain of Voltage-gated potassium channel subunit beta-2 (Rattus norvegicus) (P62483 whole entry, looked up): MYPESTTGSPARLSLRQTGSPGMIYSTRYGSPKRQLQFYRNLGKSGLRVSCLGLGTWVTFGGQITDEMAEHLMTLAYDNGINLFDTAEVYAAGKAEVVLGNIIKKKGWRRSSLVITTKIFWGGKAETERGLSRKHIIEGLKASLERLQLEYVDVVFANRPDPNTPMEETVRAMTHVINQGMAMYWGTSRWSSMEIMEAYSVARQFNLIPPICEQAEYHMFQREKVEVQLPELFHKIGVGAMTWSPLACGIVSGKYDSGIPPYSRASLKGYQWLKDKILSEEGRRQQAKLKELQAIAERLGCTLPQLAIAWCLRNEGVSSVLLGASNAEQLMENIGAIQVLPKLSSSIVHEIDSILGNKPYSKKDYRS
For assay [5] the target is unchanged. Nature of the assay: enhancers of rat Kvbeta2 NADPH turnover – biochemical, NADPH fluorescence, primary screen (AID 623;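 active = NADPH fluorescence slope more negative than the mean of all samples by about 3 SD, 99.7% confidence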;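 also: fluorescence intensity change per second fitted from 20 to 320 s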). As to conditions: Recombinant KvBeta, NADPH fluorescence decrease slope, 10 min; at 10 µM; stronger effect = lower value.
For assay [6], the target named is Alpha-2C adrenergic receptor (Homo sapiens) (UniProt P18825). Nature of the assay: compounds altering alpha2C-coupled GIRK flux – cell-based, HEK293 alpha2C/GIRK1/2, thallium flux, primary screen (AID 624;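 active = fluorescence slope after compound addition differing from the mean of all screened samples at 99.7% confidence, in either direction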;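 also: slope of fluorescence ratio to pre-addition baseline per second over 15 to 24 s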). The following applies: thallium flux BTC fluorescence, at 10 µM, actives lie on both sides.
Chain of Alpha-2C adrenergic receptor (Homo sapiens) (P18825 whole entry, looked up): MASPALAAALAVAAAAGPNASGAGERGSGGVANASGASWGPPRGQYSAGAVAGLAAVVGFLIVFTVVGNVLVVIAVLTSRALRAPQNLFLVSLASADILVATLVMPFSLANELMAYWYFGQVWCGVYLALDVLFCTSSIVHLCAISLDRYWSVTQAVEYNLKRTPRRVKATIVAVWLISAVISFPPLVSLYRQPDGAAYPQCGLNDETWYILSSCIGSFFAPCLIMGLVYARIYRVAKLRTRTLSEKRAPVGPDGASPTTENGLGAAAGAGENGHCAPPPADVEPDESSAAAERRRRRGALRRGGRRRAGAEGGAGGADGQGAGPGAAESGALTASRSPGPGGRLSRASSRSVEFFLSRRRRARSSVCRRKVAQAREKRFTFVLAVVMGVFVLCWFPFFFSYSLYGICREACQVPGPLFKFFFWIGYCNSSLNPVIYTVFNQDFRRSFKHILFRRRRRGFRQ
Assay [7] in a line: blockers of RIG-like receptor reporter activation – cell-based, Sendai virus stimulus, luciferase, 10K MLSCN set, TLR/RLR signaling modifier project, primary screen (AID 602276;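 active = inhibition at or above 50% at 10 µM; inactive = inhibition below 50%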;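 also: firefly luciferase from ISG56 promoter only with Renilla not read in this screen; 0% = Sendai virus plus DMSO and 100% = medium plus DMSO without virus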). The following applies: HEK293 RL24 IRF3 luciferase reporter, at 10 µM, stronger effect = higher value.
Assay [8] can be described thus: TLR3 IRF3 reporter activation blockers – cell-based, poly I:C stimulus, luciferase, 10K MLSCN set, primary screen (AID 602277;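 active = inhibition of the reporter signal at or above 50%; inactive = inhibition below 50%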). The following applies: HEK293-TLR3 RL24 IRF3 luciferase reporter, at 10 µM, stronger effect = higher value.

As for `O=C(NC1CCCCC1)C1CCCN1C(=O)NCc1ccccc1` (stereo not given), the cell count in assay [1] is 317. Besides, the inhibition is 3.4% (inactive) in assay [1], -33.5% (inactive) in assay [3], 5.02% (inactive) in assay [7] and 10.2% (inactive) in assay [8]. The inhibition of aggregation in assay [2] is 7.5% (inactive). The nuclei count in assay [2] turned out to be 106%; in assay [3], 120%. For the same molecule, in assay [4], the fluorescence slope was -0.43 (inactive). The NADPH fluorescence slope in assay [5] was -5.2e-05 (inactive). Further, the slope in assay [6] was 0.00543 (inactive).

With `COc1ccc(Br)cc1C1N2CC3(C)CN1CC(C)(C2)C3=O` (stereo not given), in assay [1], the cell count came to 435. Besides, the values for the inhibition in assay [1], in assay [7] and in assay [8] were 5.6% (inactive), -3.74% (inactive) and 10.3% (inactive), respectively. In addition, the inhibition of aggregation in assay [2] was 6.8% (inactive). Also, the values for the nuclei count in assay [2] and in assay [3] were 96.9% and 148%, respectively. Besides, the fluorescence slope in assay [4] is -0.389 (inactive). In addition, in assay [5], the NADPH fluorescence slope is -0.000152 (inactive). Also, the slope in assay [6] was 0.00688 (inactive).

For `COc1cc2c(cc1OC)-c1nnc(C)n1C1(CCCC1)C2`, the cell count in assay [1] amounted to 849. Further, the inhibition in assay [1] is 2.9% (inactive); in assay [3] it was -70.9% (inactive); in assay [7], 10.3% (inactive); in assay [8] it was 1.68% (inactive). Moreover, the inhibition of aggregation in assay [2] is -14.8% (inactive). Besides, the values for the nuclei count in assay [2] and in assay [3] were 132% and 120%, respectively. Also, in assay [4], the fluorescence slope was -0.606 (inactive). Moreover, the NADPH fluorescence slope in assay [5] is 3.2e-05 (inactive). Besides, the slope in assay [6] is 0.00696 (inactive).

As to `COC(=O)c1cnc2c(C(F)(F)F)cccc2c1OC`, the cell count in assay [1] was determined as 595. Moreover, the inhibition was -8.5% (inactive) in assay [1], -64.2% (inactive) in assay [3], 9.38% (inactive) in assay [7] and 10.1% (inactive) in assay [8]. The inhibition of aggregation in assay [2] was -5% (inactive). Moreover, the nuclei count in assay [2] stood at 61.8%; in assay [3], 84.8%. Also, in assay [4], the fluorescence slope is -0.605 (inactive). For the same molecule, in assay [5], the NADPH fluorescence slope is 6.9e-06 (inactive). For the same molecule, the slope in assay [6] is 0.0043 (inactive).

Consider `Clc1cccc(Nc2c3c(nc4ncnn24)CCC3)c1`, for which the cell count in assay [1] is 416. The figures for the inhibition in assay [1], in assay [7] and in assay [8] were 6% (inactive), 14.9% (inactive) and 30.2% (inactive), respectively. Further, the inhibition of aggregation in assay [2] was -33.4% (inactive). The values for the nuclei count in assay [2] and in assay [3] were 36% and 145%, respectively. In addition, the fluorescence slope in assay [4] is -0.63 (inactive). In addition, the NADPH fluorescence slope in assay [5] was -2.2e-07 (inactive). The slope in assay [6] is 0.00604 (inactive).

Take `COc1cccc(C(=O)Nc2ccc(C)cc2)c1`: in assay [1], the cell count came to 410. The values for the inhibition in assay [1], in assay [7] and in assay [8] were -0.2% (inactive), -48.7% (inactive) and -91.5% (inactive), respectively. In assay [2], the inhibition of aggregation was 4.8% (inactive). The nuclei count in assay [2] came out at 95.1%; in assay [3], 154%. Further, in assay [4], the fluorescence slope is -0.367 (inactive). Further, the NADPH fluorescence slope in assay [5] was 4.6e-05 (inactive). The slope in assay [6] is 0.00626 (inactive).

On to `COC(=O)C1=C(C)C(c2cccs2)NC(=O)N1C` (stereo not given), for which the cell count in assay [1] turned out to be 464. Also, the inhibition in assay [1] is 4.4% (inactive); in assay [7], 15.4% (inactive); in assay [8], 17.5% (inactive). For the same molecule, the inhibition of aggregation in assay [2] was -0.4% (inactive). For the same molecule, the nuclei count came out at 102% in assay [2] and 137% in assay [3]. Further, the fluorescence slope in assay [4] was -0.618 (inactive). Also, the NADPH fluorescence slope in assay [5] was -2.3e-05 (inactive). Besides, in assay [6], the slope is 0.0046 (inactive).

In the case of `Cc1ccc(Cn2nnc(C(=O)Nc3cccc(C)c3C)c2N)cc1`, the cell count in assay [1] was 457. In addition, the inhibition was 9.4% (inactive) in assay [1], 6.59% (inactive) in assay [7] and 9.57% (inactive) in assay [8]. In assay [2], the inhibition of aggregation is 1.7% (inactive). Further, the nuclei count in assay [2] came out at 95.1%; in assay [3] it was 150%. For the same molecule, the fluorescence slope in assay [4] was -0.565 (inactive). Besides, in assay [5], the NADPH fluorescence slope is 2.2e-07 (inactive). The slope in assay [6] is 0.00621 (inactive).

Regarding `CCCn1c(N)c(C(=O)CSc2nnc(Cc3ccccc3)o2)c(=O)n(C)c1=O`, the cell count in assay [1] was determined as 412. For the same molecule, the inhibition was 1% (inactive) in assay [1], 9.61% (inactive) in assay [7] and -3.84% (inactive) in assay [8]. In assay [2], the inhibition of aggregation is 4.7% (inactive). Further, the nuclei count in assay [2] was determined as 99.8%; in assay [3], 150%. Also, the fluorescence slope in assay [4] was -0.556 (inactive). Moreover, the NADPH fluorescence slope in assay [5] is 0.00012 (inactive). Moreover, the slope in assay [6] is 0.00683 (inactive).

For `O=C(O)c1cccc(NS(=O)(=O)c2ccc3nnn(O)c3c2)c1`, the cell count in assay [1] amounted to 435. The values for the inhibition in assay [1], in assay [7] and in assay [8] were 10.6% (inactive), 12.9% (inactive) and 18.7% (inactive), respectively. The inhibition of aggregation in assay [2] is -5.7% (inactive). Further, the nuclei count was determined as 108% in assay [2] and 152% in assay [3]. The fluorescence slope in assay [4] is -0.403 (inactive). Further, the NADPH fluorescence slope in assay [5] was -5.1e-06 (inactive). The slope in assay [6] was 0.00611 (inactive).

In the case of `CCCSC1=C(C#N)C(c2cc(OC)ccc2OC)CC(=O)N1` (stereo not given), the cell count in assay [1] was found to be 674. The inhibition is 5.8% (inactive) in assay [1], -61.3% (inactive) in assay [3], 18.1% (inactive) in assay [7] and 25.8% (inactive) in assay [8]. Besides, the inhibition of aggregation in assay [2] is 10.8% (inactive). Besides, the nuclei count worked out at 114% in assay [2] and 116% in assay [3]. The fluorescence slope in assay [4] was -0.518 (inactive). Besides, the NADPH fluorescence slope in assay [5] is -4.2e-05 (inactive). Also, the slope in assay [6] was 0.00728 (inactive).

`Cc1ccc2c(CC(=O)OCc3csc(C)n3)coc2c1`: in assay [1], the cell count is 367. Moreover, the figures for the inhibition in assay [1], in assay [7] and in assay [8] were 0.2% (inactive), 6.62% (inactive) and 30% (inactive), respectively. Moreover, in assay [2], the inhibition of aggregation is 7.3% (inactive). Also, the figures for the nuclei count in assay [2] and in assay [3] were 92.6% and 106%, respectively. Moreover, in assay [4], the fluorescence slope is -0.44 (inactive). Also, in assay [5], the NADPH fluorescence slope was 2.3e-05 (inactive). Further, the slope in assay [6] was 0.00641 (inactive).

As to `COc1ccc(OC)c(NC(=O)CCNS(=O)(=O)c2cccs2)c1`, in assay [1], the cell count worked out at 662. Moreover, the inhibition in assay [1] was 7.1% (inactive); in assay [3], -74.4% (inactive); in assay [7], 14.1% (inactive); in assay [8], 24.2% (inactive). For the same molecule, the inhibition of aggregation in assay [2] is 5.1% (inactive). Also, the nuclei count came to 81.4% in assay [2] and 91.1% in assay [3]. For the same molecule, the fluorescence slope in assay [4] was -0.533 (inactive). In addition, in assay [5], the NADPH fluorescence slope is 3.3e-05 (inactive). Besides, the slope in assay [6] was 0.00666 (inactive).
